Results on seven molecules are retold here after PubChem BioAssay (EPA / NIEHS).

Read-out in assay [1]: Tissue Factor, F3 (gene 2152)
In words: BSK_CASM3C_TissueFactor: BioMAP Diversity Plus: CASM3C Assay for Tissue Factor Biomarker Activity (AID 2283052).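 Also: cell surface tissue factor protein level read by ELISA.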 The settings on record: primary human coronary artery smooth muscle cells; actives raise or lower the signal.

Read-out in assay [2]: Interferon-gamma inducible Protein 10 (IP10), CXCL10 (gene 3627)
In words: BSK_hDFCGF_IP10: BioMAP Diversity Plus: hDFCGF Assay for Interferon-gamma inducible Protein 10 (IP10) Biomarker Activity (AID 2283053). Particulars: primary human foreskin fibroblasts; actives raise or lower the signal. The gist of the method: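 Primary human foreskin fibroblasts exposed to chemicals for 24 h. IP-10 measured by ELISA; changes fitted bidirectionally against DMSO baseline.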

Read-out in assay [3]: Urokinase-type plasminogen activator receptor (uPAR), PLAUR (gene 5329)
In words: BSK_CASM3C_uPAR: BioMAP Diversity Plus: CASM3C Assay for Urokinase-type plasminogen activator receptor (uPAR) Biomarker Activity (AID 2283054).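 Also: cell-surface uPAR protein level quantified by ELISA.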 The settings on record: primary human coronary artery smooth muscle cells; actives raise or lower the signal.

Read-out in assay [4]: Vascular cell adhesion molecule 1 (VCAM1), VCAM1 (gene 7412)
In words: BSK_CASM3C_VCAM1: BioMAP Diversity Plus: CASM3C Assay for Vascular cell adhesion molecule 1 (VCAM1) Biomarker Activity (AID 2283055).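 Also: VCAM-1 protein level quantified by ELISA on the cells.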 Particulars: primary human coronary artery smooth muscle cells; actives raise or lower the signal.

Read-out in assay [5]: Collagen III, COL3A1 (gene 1281)
In words: BSK_hDFCGF_CollagenIII: BioMAP Diversity Plus: hDFCGF Assay for Collagen III Biomarker Activity (AID 2283056). Particulars: primary human foreskin fibroblasts; actives raise or lower the signal. The gist of the method:
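Cells: human foreskin fibroblasts, primary. Dosing followed by 24 h incubation, then ELISA for collagen III. Both increases and decreases scored relative to DMSO.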

Read-out in assay [6]: Interleukin-8 (IL8), CXCL8 (gene 3576)
In words: BSK_hDFCGF_IL8: BioMAP Diversity Plus: hDFCGF Assay for Interleukin-8 (IL8) Biomarker Activity (AID 2283058). The settings on record: primary human foreskin fibroblasts; actives raise or lower the signal. The method, boiled down: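 IL-8 levels from compound-treated primary human fibroblasts were read by ELISA at 24 h, with DMSO serving as baseline for bidirectional fitting.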

Assay [7] in a line: BSK_hDFCGF_Proliferation: Cell Proliferation Assessment in the BioMAP Diversity Plus: hDFCGF Assay (AID 2283059).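 Also: curves fitted for both rise and fall of signal versus DMSO baseline.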 Particulars: primary human foreskin fibroblasts. The method, boiled down: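 This proliferation readout used SRB total-protein staining of human foreskin fibroblasts […], normalized to DMSO with bidirectional curve fitting.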
Read-out in assay [8]: Macrophage colony-stimulating factor (MCSF), CSF1 (gene 1435)
In words: BSK_hDFCGF_MCSF: BioMAP Diversity Plus: hDFCGF Assay for Macrophage colony-stimulating factor (MCSF) Biomarker Activity (AID 2283060). The settings on record: primary human foreskin fibroblasts; actives raise or lower the signal. The method, boiled down:
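M-CSF levels, determined by ELISA, are taken at 24 h after dosing human skin fibroblasts. Responses in either direction are fitted with DMSO serving as the baseline.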

A short description of assay [9]: BSK_hDFCGF_SRB: Viability Assessment in the BioMAP Diversity Plus: hDFCGF Assay (AID 2283061).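 Also: cells exposed to compound for 24 h before the read.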 Particulars: primary human foreskin fibroblasts. The gist of the method: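 Cells were dosed with test chemical, cultured 24 h, fixed with 10% TCA, then stained with 0.1% SRB and read at 560 nm. The fibroblasts were human foreskin primary cells, and DMSO served as baseline.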

Read-out in assay [10]: TIMP metallopeptidase inhibitor 1 (TIMP1), TIMP1 (gene 7076)
In words: BSK_hDFCGF_TIMP1: BioMAP Diversity Plus: hDFCGF Assay for TIMP metallopeptidase inhibitor 1 (TIMP1) Biomarker Activity (AID 2283062). The settings on record: primary human foreskin fibroblasts; actives raise or lower the signal. The gist of the method:
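Fibroblasts from human foreskin are treated with test chemical and harvested at 24 h. TIMP-1 is quantified by ELISA, and gain or loss of signal is scored against DMSO.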

Read-out in assay [11]: Monokine induced gamma interferon (MIG), CXCL9 (gene 4283)
In words: BSK_hDFCGF_MIG: BioMAP Diversity Plus: hDFCGF Assay for Monokine induced gamma interferon (MIG) Biomarker Activity (AID 2283063). The settings on record: primary human foreskin fibroblasts; actives raise or lower the signal. The method, boiled down:
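MIG signal, determined by ELISA, reflects 24 h chemical exposure of human skin primary fibroblasts. DMSO serves as negative control and baseline.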

Read-out in assay [12]: Matrix Metallopeptidase 1 (MMP1), MMP1 (gene 4312)
In words: BSK_hDFCGF_MMP1: BioMAP Diversity Plus: hDFCGF Assay for Matrix Metallopeptidase 1 (MMP1) Biomarker Activity (AID 2283064). The settings on record: primary human foreskin fibroblasts; actives raise or lower the signal. The method, boiled down: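 Primary human foreskin fibroblasts exposed to chemicals for 24 h; MMP1 measured by ELISA. Cytotoxicity tracked by SRB staining in parallel cultures; bidirectional fit relative to DMSO.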

Read-out in assay [13]: Vascular cell adhesion molecule 1 (VCAM1), VCAM1 (gene 7412)
In words: BSK_hDFCGF_VCAM1: BioMAP Diversity Plus: hDFCGF Assay for Vascular cell adhesion molecule 1 (VCAM1) Biomarker Activity (AID 2283065).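 As to AC50: VCAM-1 protein level quantified by ELISA after 24 h chemical exposure.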 Particulars: primary human foreskin fibroblasts; actives raise or lower the signal. The gist of the method: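 Cells are dosed, cultured for 24 h, then VCAM-1 is quantified by ELISA; signal increases and decreases are both fitted relative to DMSO.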

Read-out in assay [14]: Plasminogen activator inhibitor-1 (PAI1), SERPINE1 (gene 5054)
In words: BSK_hDFCGF_PAI1: BioMAP Diversity Plus: hDFCGF Assay for Plasminogen activator inhibitor-1 (PAI1) Biomarker Activity (AID 2283066). The settings on record: primary human foreskin fibroblasts; actives raise or lower the signal. The gist of the method:
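Human foreskin fibroblast primary cells, 24 h chemical exposure; PAI-1 measured by ELISA. Bidirectional fitting relative to DMSO; parallel cultures stained with SRB for total protein to flag overt cytotoxicity.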

Read-out in assay [15]: Intercellular Adhesion Molecule 1 (ICAM1), ICAM1 (gene 3383)
In words: BSK_KF3CT_ICAM1: BioMAP Diversity Plus: KF3CT Assay for Intercellular Adhesion Molecule 1 (ICAM1) Biomarker Activity (AID 2283067). The settings on record: primary human keratinocytes with fibroblasts; actives raise or lower the signal. The gist of the method: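 Dose the keratinocyte/fibroblast co-culture, wait 24 h, measure ICAM-1 by ELISA, then fit increases or decreases against DMSO. Cytotoxicity is checked in parallel cultures by SRB total-protein staining.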

Read-out in assay [16]: Interferon-gamma inducible Protein 10 (IP10), CXCL10 (gene 3627)
In words: BSK_KF3CT_IP10: BioMAP Diversity Plus: KF3CT Assay for Interferon-gamma inducible Protein 10 (IP10) Biomarker Activity (AID 2283068). The settings on record: primary human keratinocytes with fibroblasts; actives raise or lower the signal. The gist of the method:
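Signal is secreted/surface IP-10 by ELISA in a human primary skin co-culture of keratinocytes and foreskin fibroblasts, taken 24 h post-dosing; DMSO served as negative control.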

The nature of assay [17]: BSK_KF3CT_SRB: Viability Assessment in the BioMAP Diversity Plus: KF3CT Assay (AID 2283069).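 Also: total protein by sulforhodamine B staining as a cytotoxicity measure; fitted for both signal gain and loss against DMSO baseline.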 The settings on record: primary human keratinocytes with fibroblasts. The gist of the method: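 Human keratinocyte and foreskin fibroblast co-culture exposed to chemical for 24 h. Total protein measured in parallel cultures by 0.1% sulforhodamine B staining after 10% TCA fixation, read at 560 nm; bidirectional fit relative to DMSO.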

Read-out in assay [18]: Interleukin-1 alpha (IL1a), IL1A (gene 3552)
In words: BSK_KF3CT_IL1a: BioMAP Diversity Plus: KF3CT Assay for Interleukin-1 alpha (IL1a) Biomarker Activity (AID 2283070). The settings on record: primary human keratinocytes with fibroblasts; actives raise or lower the signal. The method, boiled down: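 Primary human keratinocyte plus foreskin fibroblast co-culture, dosed and measured at 24 h in 96-well plates. IL-1a level quantified by ELISA; bidirectional fit relative to DMSO.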

Read-out in assay [19]: TIMP metallopeptidase inhibitor 2 (TIMP2), TIMP2 (gene 7077)
In words: BSK_KF3CT_TIMP2: BioMAP Diversity Plus: KF3CT Assay for TIMP metallopeptidase inhibitor 2 (TIMP2) Biomarker Activity (AID 2283071). The settings on record: primary human keratinocytes with fibroblasts; actives raise or lower the signal. The gist of the method:
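Co-culture of human primary keratinocytes and foreskin fibroblasts, measured 24 h after chemical dosing. TIMP-2 quantified by ELISA and fitted in both directions relative to DMSO. Cytotoxicity checked in parallel cultures by SRB total-protein staining.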

The structures appear in SMILES notation. Activity calls are given as the source filed them. The calls were made as follows: active = hit-call score of the fitted dose curve at least 0.9, where 1 is the maximum; inactive = score below 0.9.

For the molecule `CC(=O)Oc1ccccc1C(=O)O`, the result in assay [1], in assay [2], in assay [3], in assay [4], in [5] and in assay [6] was inactive. Besides, the result in assay [7], in assay [8], in assay [9], in assay [10], in [11] and in [12] was inactive. Further, the outcome in assay [13], in assay [14], in [15], in assay [16], in assay [17] and in assay [18] was inactive. For the same molecule, the result in [19] was inactive.
Regarding `Cc1cccc(C)c1O`, the result in assay [1], in assay [2], in assay [3], in assay [4], in assay [5] and in [6] was inactive. Besides, the result in assay [7], in [8], in [9], in assay [10], in [11] and in assay [12] was inactive. The outcome in assay [13], in assay [14], in [15], in assay [16], in [17] and in [18] was inactive. Further, the result in [19] was inactive.
As to `CC1=C(/C=C/C(C)=C/C=C/C(C)=C/CO)C(C)(C)CCC1`, the outcome in assay [1], in assay [3], in assay [4], in assay [5], in [6] and in assay [10] was inactive. Moreover, the outcome in assay [12], in assay [15], in assay [17], in [18] and in [19] was inactive. Also, the AC50 in [2] was 27.4 µM (active); in assay [7], 12.4 µM (active); in assay [8], 24.2 µM (active); in assay [9] it was 37.8 µM (active); in [11] it was 27 µM (active); in assay [13], 20.9 µM (active). Also, the half-maximal activity concentration (AC50) in assay [14] was 20.9 µM (active); in assay [16], 31.4 µM (active).
For the molecule `Cc1ccc(C)c(O)c1C`, the result in assay [1], in assay [2], in assay [3], in [4], in assay [5] and in assay [6] was inactive. In addition, the result in [8], in assay [9], in [10], in assay [11], in [12] and in assay [13] was inactive. Further, the outcome in assay [14], in assay [15], in assay [16], in assay [17], in assay [18] and in assay [19] was inactive.
With `CN[C@H]1CC[C@@H](c2ccc(Cl)c(Cl)c2)c2ccc(S(N)(=O)=O)cc21`, the AC50 in [1] was 9.57 µM (active); in assay [2] it was 26 µM (active); in assay [3], 27.3 µM (active); in [4] it was 31.4 µM (active); in assay [5] it was 20 µM (active); in assay [6], 34.1 µM (active). Further, the AC50 in [8] was 20 µM (active); in [9], 28.1 µM (active); in assay [10], 31.4 µM (active); in [11], 34.5 µM (active); in [12], 32.2 µM (active); in assay [13] it was 11.9 µM (active). The AC50 was 23.9 µM (active) in assay [14]; 31.6 µM (active) in assay [15]; 28.3 µM (active) in [16]; 30.6 µM (active) in [17]; 29.1 µM (active) in assay [18]; 25.3 µM (active) in assay [19].
As to `CC(=O)OCCOCCOCCOC(C)=O`, the outcome in assay [1], in [2], in [3], in assay [4], in assay [5] and in assay [6] was inactive. The result in [8], in [9], in assay [10], in assay [11], in assay [12] and in assay [13] was inactive. For the same molecule, the outcome in assay [14], in assay [15], in assay [16], in assay [17] and in assay [18] was inactive.
For `CCCCCCCCCCCCCO`, the outcome in [1] and in assay [3] was inactive. Besides, the AC50 in assay [2] is 13.2 µM (active); in [4] it was 28.3 µM (active); in assay [5] it was 12.9 µM (active); in assay [6], 29.9 µM (active); in [8], 13.7 µM (active); in [9], 13.1 µM (active). For the same molecule, the half-maximal activity concentration (AC50) is 13.1 µM (active) in assay [10]; 24.3 µM (active) in [11]; 15.6 µM (active) in [12]; 9.95 µM (active) in assay [13]; 12.9 µM (active) in assay [14]; 36.7 µM (active) in assay [15]. Moreover, the AC50 in assay [16] is 36.2 µM (active); in assay [17], 31.9 µM (active); in [18], 35.2 µM (active); in assay [19] it was 34.1 µM (active).
